Screens deposited in PubChem by National Center for Advancing Translational Sciences (NCATS).
Rows were chosen to be rich in hits. Some 15% of all compounds tested hit in one or more screens of this group.
Pf growth 48h – Primary qHTS for delayed death inhibitors of the malarial parasite plastid, 48 hour incubation | P. falciparum luciferase growth in erythrocytes, 48 h | Potency, µM (doses to about 28.7 µM), hits mostly inhibitors | hit rate 5.9% among 310,000 | AID 504832, 2011
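Luciferase-expressing P. falciparum in infected erythrocytes (2% hematocrit, 0.1% parasitemia final) in RPMI 1640/0.5% Albumax were exposed to compound for 48 hours at 37 C, 5% CO2; growth read as luminescence.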
HCV inhibitor – qHTS Assay for Inhibitors of Hepatitis C Virus (HCV); Huh7.5.1 HCVcc-Cre infection, luciferase reporter, 44 h; Potency, µM (doses to about 41.8 µM), actives largely listed as inhibitors; hit rate 3.4% among 340,000; AID 651820, 2012
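After 44 h co-culture of compound, cells and HCVcc-Cre (~0.5 moi), substrate is added for 15 min at room temperature and luciferase measured over 15 sec. Cells were seeded at 1,000/well and pre-cultured 4 h.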
Pf growth 96h – Primary qHTS for delayed death inhibitors of the malarial parasite plastid, 96 hour incubation; P. falciparum luciferase reporter growth, 96 h; Potency, µM (top dose mostly 28.7 µM), actives largely listed as inhibitors; hit rate 6.9% among 320,000; AID 504834, 2011
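Luminescence readout: decreased luciferase signal marks inhibited growth of reporter-expressing P. falciparum in infected red cells (2% hematocrit, 0.05% parasitemia final), exposed to compound two generations (96 h, 37 C, 5% CO2).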
SARS PLP yeast – qHTS of Yeast-based Assay for SARS-CoV PLP | S. cerevisiae expressing SARS-CoV PLpro, growth rescue | Potency, µM (series often up to 32.9 µM), actives largely listed as activators | hit rate 0.19% among 330,000; calls by dose curve; note: nearly all actives have a fitted effect of over 55% in size
HCMV antiviral – qHTS Assay for inhibitors of the human cytomegalovirus (HCMV). hit rate 4.5% among 410,000. HFF cells, HCMV-luciferase reporter, 72 h; hits give low values. activity change, negative = inhibition, % at 57.5 µM; in the data active = activity change below about -60%; inconclusive = no clear call, values can overlap the other calls; inactive = above about -39%
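Two-dose cell screen: HFF monolayers treated with compounds and infected with luciferase-expressing HCMV at 1 PFU/cell, 72 h at 37C, then lysed for luciferase measurement.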
Sm TGR block – qHTS Assay for the Inhibitors of Schistosoma Mansoni Peroxiredoxins | Schistosoma mansoni thioredoxin glutathione reductase (TGR), Q962Y6 | purified TGR, DTNB reduction, TNB absorbance 405 nm | Potency, µM (doses to about 114 µM), hits mostly inhibitors | hit rate 3% among 360,000; note: nearly all actives have a fitted effect of over 60% in size
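TGR 20 nM + NADPH 100 uM (dispensed conc.), cpd preinc 15 min RT; start with NADPH (500 uM addition) then DTNB (15 mM addition). Kinetic TNB absorbance, 405 nm filter. Four-parameter Hill fit across titration.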
Each line names hits and unclear results; the compound was inactive in the other large screens; ! = not active in a repeat. Unless noted, calls come from the whole dose curve; as a rule, active = well fitted curve in the direction sought with a large enough effect; inconclusive = small, poorly fitted or top-dose-only effect, or another doubt; inactive = no such curve, though single readings can be large; an effect the other way counts as inactive or inconclusive.

CCc1nc2ccc(C(=O)NCCc3ccc(OC)cc3OC)cc2nc1CC	none (no result: Pf growth 48h, HCV inhibitor, Pf growth 96h, SARS PLP yeast)
Cc1cccc2cc(C(c3nnnn3C3CCCC3)N3CCOCC3)c(=O)[nH]c12 (configuration not stated)	none
Cn1cc(/C=C/C(=O)N2CCCC(C(=O)c3cccc(C(F)(F)F)c3)C2)cn1 (configuration not stated)	Pf growth 96h 4.1µM
COc1cc(NC(=O)CCCN2C(=O)NC(C)(C)C2=O)cc(OC)c1	none
CCOc1ccc(S(=O)(=O)Nc2cc3c(C(=O)OCc4ccccc4)c(C)oc3c3ccccc23)cc1	HCMV antiviral -84.0 (no result: Pf growth 48h, HCV inhibitor, Pf growth 96h, SARS PLP yeast)
CC(=O)OCC1OC(n2ccc3ccccc32)C(OC(C)=O)C(OC(C)=O)C1OC(C)=O (configuration not stated)	none (no result: Pf growth 96h)
CCOP(=O)(C1=C(O)C(=O)C(C(C)(C)C)=CC1=O)c1ccccc1 (configuration not stated)	Pf growth 48h inconclusive, Pf growth 96h inconclusive, Sm TGR block 1.41µM
O=C(O)c1ccc2c(c1)C(=O)N(c1ccc(C(=O)OCC(=O)c3ccccc3)cc1)C2=O	none (no result: Pf growth 48h, Pf growth 96h, SARS PLP yeast, Sm TGR block)
CCOCCCNC(=O)CCc1ccc(-n2cnc3cccnc32)cc1	HCMV antiviral -67
CCc1nc(NC(=O)c2sc(C)nc2C)sc1C(=O)OC	Pf growth 96h inconclusive
COc1cc(/C=N/Nc2nc3c(c(=O)n(C)c(=O)n3C)n2Cc2ccccc2)ccc1OC(=O)c1ccco1	Pf growth 48h 10µM, HCV inhibitor inconclusive, Pf growth 96h 9.3µM
CCOc1ccc(NC(=O)CN(C)C(=O)c2cc(C3CC3)nn2-c2ccccc2)cc1OCC	Pf growth 48h inconclusive
CC(C)C(NS(=O)(=O)c1ccc2c(c1)oc(=O)n2C)C(=O)NCc1ccccc1 (configuration not stated)	none (no result: Pf growth 48h, HCV inhibitor, Pf growth 96h, SARS PLP yeast)
CC(C)C[C@H](NC(=O)OC(C)(C)C)c1nnc(SCc2cccc(F)c2)o1	Pf growth 48h inconclusive, Pf growth 96h 10.4µM
CC[N+](C)(C)CC/C=C1/c2ccccc2Sc2ccc(Cl)cc21	Pf growth 48h 3.7µM, Pf growth 96h 1.7µM
CCCCn1c(=O)c(C(=O)Nc2ccccc2)c(O)c2ccccc21	Pf growth 48h inconclusive, HCV inhibitor inconclusive
Cc1ccc(Cl)cc1N1C(=O)CC(Sc2ncccn2)C1=O (configuration not stated)	Sm TGR block 25.1µM
CC(OC(=O)CCCN=C1NS(=O)(=O)c2ccccc21)C(=O)NC1CCCCC1C (configuration not stated)	none
O=c1c2cccnc2n(Cc2ccccc2F)c(=O)n1Cc1ccccc1Cl	none (no result: Pf growth 48h, HCV inhibitor, Pf growth 96h, SARS PLP yeast)
Cc1ccc(C(=O)COC(=O)C2CC(=O)N(c3nc(-c4ccccc4)cs3)C2)cc1 (configuration not stated)	none (no result: Pf growth 48h)
Cc1nc(Br)c(Br)c(C)c1Br	none
COc1cc(/C=C/C(=O)NC(=O)c2ccccc2O)ccc1OC(C)=O	Pf growth 96h 9.3µM
COc1ccc(C(C)(NC(C)=O)c2nc(-c3cccc4cccnc34)cs2)cc1 (configuration not stated)	none (no result: Pf growth 48h, HCV inhibitor, Pf growth 96h, SARS PLP yeast, Sm TGR block)
CNc1oc(C)nc1S(=O)(=O)c1ccccc1	Sm TGR block 1.58µM (no result: Pf growth 96h)
COCCN1C(=O)Cc2c1nc(N)c1c(N)nc(N3CCN(c4ccc(F)cc4)CC3)c(C#N)c21	Pf growth 48h 7.4µM, Pf growth 96h inconclusive, HCMV antiviral inconclusive
O=C(O)c1cccc(N2CCCC2)c1	Pf growth 96h 9.3µM
CCc1cc2c(=O)n3c(nc2s1)-c1[nH]c2ccc(OC)cc2c1CC3	Pf growth 96h 2.94µM
COc1ccc(C2=NS(=O)(=O)N(C)C(C(=O)Nc3ccc(OC)c(OC)c3)=C2)cc1	HCV inhibitor inconclusive, HCMV antiviral inconclusive
CC1CCN(C2CC(=O)N(c3ccccc3)C2=O)CC1 (configuration not stated)	Sm TGR block 28µM
CC(=NO)C1(C)CC=CCC1CO (configuration not stated)	none (no result: Pf growth 48h, HCV inhibitor, Pf growth 96h, SARS PLP yeast, Sm TGR block)
NCC/C=C1/c2ccccc2CSc2ccccc21	Pf growth 48h inconclusive, HCV inhibitor inconclusive, Pf growth 96h inconclusive
COCCn1cnc2c(c1=O)c1nc3ccccc3nc1n2/N=C/c1ccco1	Sm TGR block 45µM
COc1ccc(-c2[nH]nc3oc(=O)cc(C)c23)cc1	Pf growth 96h 8.3µM (no result: SARS PLP yeast)
CCOCCCNC(=O)C1CCN(c2cc(C)nc3c(-c4ccc(Cl)cc4)c(C)nn23)CC1	none (no result: Pf growth 48h, HCV inhibitor, Pf growth 96h, SARS PLP yeast)
O=c1oc2ccc3ccccc3c2cc1-c1nnc(Nc2ccccc2)s1	none (no result: Pf growth 48h, HCV inhibitor, Pf growth 96h, SARS PLP yeast)
CCOC(=O)c1c(C)oc2c1cc(NS(=O)(=O)c1ccc(C(=O)O)cc1)c1ccccc12	Sm TGR block 28.2µM
C=CC[C@@H](CC(=O)N[C@@H](CO)Cc1ccccc1)C(=O)N[C@H](C)COC(=O)[C@@H](CC=C)Cc1ccc(F)cc1	none (no result: Pf growth 48h, Pf growth 96h, Sm TGR block)
Cc1csc(NC(=O)CS(=O)(=O)Cc2ccccc2)n1	HCMV antiviral -71.4 (no result: Sm TGR block)
COCC(=O)Oc1c(Sc2ccccc2[N+](=O)[O-])c(C)nn1C(C)(C)C	Pf growth 48h inconclusive, Pf growth 96h inconclusive, HCMV antiviral -101.1, Sm TGR block inconclusive
Cc1ccc(C2=NS(=O)(=O)N(C)C(C(=O)Nc3ccc(F)cc3F)=C2)cc1	HCV inhibitor inconclusive
Cn1nnc(NC(=S)NC(=O)c2ccco2)n1	Sm TGR block inconclusive
Cc1ccc(-n2ccnc2SCC(=O)N(CC(C)C)C2CCS(=O)(=O)C2)c(C)c1 (configuration not stated)	Pf growth 48h inconclusive, Pf growth 96h 4.1µM
Cc1cnn(CCC(=O)NNC(=S)Nc2cccc(Cl)c2)c1	none
CC(C)(C)NCC(O)c1cc(Cl)c(N)c(C(F)(F)F)c1 (configuration not stated)	Pf growth 48h 13µM, Pf growth 96h 8.5µM (no result: HCV inhibitor, SARS PLP yeast, HCMV antiviral, Sm TGR block)
O=C(COc1ccccc1)NCc1ccco1	HCMV antiviral inconclusive (no result: Pf growth 48h, Pf growth 96h, SARS PLP yeast, Sm TGR block)
O=C(CN1C(=O)CSc2ncccc21)NCCN1CCOCC1	Pf growth 96h inconclusive (no result: Pf growth 48h)
C=CCc1ccccc1OCC(O)CN1CCN(c2ccccc2OC)CC1 (configuration not stated)	Pf growth 48h inconclusive, HCV inhibitor inconclusive, Pf growth 96h inconclusive, HCMV antiviral -64.1!
COc1cccc(O)c1CN1CCCC(C(=O)c2cccc(C(F)(F)F)c2)C1 (configuration not stated)	Pf growth 48h 2.9µM, HCV inhibitor inconclusive, Pf growth 96h inconclusive
Cc1cc(C)n(-c2ccc(C(=O)OCC(=O)N(CC(C)C)C3CCS(=O)(=O)C3)cc2)n1 (configuration not stated)	Pf growth 48h inconclusive, Pf growth 96h inconclusive, HCMV antiviral -86
Cc1ccc(-c2noc(CCC(=O)Nc3ccc(F)cc3Cl)n2)cc1	none (no result: Pf growth 48h, HCV inhibitor, Pf growth 96h, SARS PLP yeast)
